Experimental data taken from article PMC13083723 (Patterns, 2026).
Hit rate of the full screen: of about 5,400 compounds, about 190 (3.5%) showed an effect of 50% or more. Only a selection was taken, and strong results are over-represented in it overall.

The compounds below were run on Vero-E6 (assay: primary screen, phospholipidosis by LipidTOX staining; higher = more effect of the substance). Conditions: 10 µM.
How it was run: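 Single-concentration screen at 10 μM, with DMSO 0.1 v/v % and amiodarone 10 μM as controls. Read-out is LipidTOX Red phospholipid staining, which tolerates aldehyde fixation, in Vero-E6 cells.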

Row | Structure (SMILES) | result_ITMP
1 | COc1ccccc1N1CCN(CCN2C(=O)c3ccccc3C(C)(C)C2=O)CC1 | 2.7%
2 | NCCCCCC(O)(P(=O)([O-])O)P(=O)(O)O | -0.14%
3 | CCCCCCCCC(=O)N[C@H](CN1CCCC1)[C@H](O)c1ccc2c(c1)OCCO2 | 63.4%
4 | CCn1cc(C(=O)[O-])c(=O)c2cc3c(cc21)OCO3 | -4.34%
5 | O[C@@H]1[C@H](O)[C@@H](CCl)O[C@H]1n1cnc2c(NC3CC4CCC3C4)ncnc21 (mixture of isomers) | -1.27%
6 | N=C1NCCN1CC(=O)O | 1.96%
7 | CN1CCN(Cc2ccc(Nc3ncc(Cl)c(Nc4ccccc4S(=O)(=O)N(C)C)n3)cc2)CC1 | 1.65%
8 | CCOc1cc(C(C)(C)C)ccc1C1=N[C@@](C)(c2ccc(Cl)cc2)[C@@](C)(c2ccc(Cl)cc2)N1C(=O)N1CCN(CCCS(C)(=O)=O)CC1 | 106%
9 | NCC(O)(CS(=O)(=O)O)c1ccc(Cl)cc1 (stereo not shown) | -4.58%
10 | CCN1CCC(n2cc(CNc3cc(Cl)c4ncc(C#N)c(Nc5ccc(F)c(Cl)c5)c4c3)nn2)CC1 | 9.34%
11 | C[C@H]1[C@H](C)CC[C@]2(C(=O)O)CC[C@]3(C)C(=CC[C@@H]4[C@@]5(C)CC[C@H](O)C(C)(C)[C@@H]5CC[C@]43C)[C@H]12 | -0.84%
12 | CN(C)CCOc1ccc(/C(=C(/CCCl)c2ccccc2)c2ccccc2)cc1 | 20.4%
13 | Cc1ccc(Oc2ccccc2-c2csc(NC3=NCCCN3)n2)c(C)c1 | 6.61%
14 | COc1cc(N2CCC(N3CCN(C)CC3)CC2)ccc1Nc1ncnc(Nc2ccccc2S(=O)(=O)C(C)C)n1 | 44.8%
15 | CCCCN(CCCC)CC(O)c1cc(Cl)cc2c1-c1ccc(Cl)cc1/C2=C/c1ccc(Cl)cc1 (stereo not shown) | -0.63%
16 | CCCCCS(=O)(=O)CCCCCCCCCCn1c(-c2ccc(O)cc2)c(C)c2cc(O)ccc21 | -3.27%
17 | COc1ccccc1N1CCN(CCCCN2C(=O)CCC2=O)CC1 | 6.62%
18 | COc1ccc(C(=O)/C(Cc2cc(OC)c(OC)c(OC)c2)=C(\C(=O)[O-])c2ccc3c(c2)OCO3)cc1 | -3.57%
19 | Cc1cc(Nc2cc(CN3CCOCC3)c3nc(C)c(Cc4ccc(Cl)cc4F)n3n2)[nH]n1 | 13%
20 | O=C([O-])CCC/C=C\C[C@@H]1[C@@H](/C=C/[C@@H](O)COc2cccc(Cl)c2)[C@H](O)C[C@@H]1O (racemic) | -1.06%
21 | CO/N=C(/C(=O)N[C@@H]1C(=O)N2C(C(=O)[O-])=C(CSc3nc(=O)c([O-])nn3C)CS[C@H]12)c1csc(N)n1 | -8.18%
22 | CC1(C)[C@H]2CC[C@@]1(C)[C@H](O)[C@@H]2O | -3.19%
23 | c1ccc2c(CCNc3ccc(Nc4ccncc4)cc3)c[nH]c2c1 | 74%
24 | O=C([O-])[C@H](CC(=O)N1C[C@H]2CCCC[C@H]2C1)Cc1ccccc1 | -4.71%
25 | NS(=O)(=O)NCCNc1nonc1/C(=N\c1ccc(F)c(Br)c1)NO | -3.83%

Row | Structure (SMILES) | result_ITMP
26 | O=C(Nc1ccc(CN2CCOCC2)cc1)c1ccc(-c2cccc(Cl)c2)o1 | 56.3%
27 | CC(C)(C)CCN1C[C@@H]2[C@@H](CNC(=O)c3cc(Cl)cc(Cl)c3)[C@@H]2C1 | 20.6%
28 | CC(C)(COP(=O)([O-])OP(=O)([O-])OC[C@H]1O[C@@H](n2cnc3c(N)ncnc32)[C@H](O)[C@@H]1OP(=O)([O-])O)[C@@H](O)C(=O)NCCC(=O)NCCS | -4.31%
29 | CN1C[C@@H]2c3ccccc3Oc3ccc(Cl)cc3[C@H]2C1.CN1C[C@H]2c3ccccc3Oc3ccc(Cl)cc3[C@@H]2C1 | 65.2%
30 | COc1cc2ncn(-c3cc(OCc4ccccc4C(F)(F)F)c(C(N)=O)s3)c2cc1OC | -2.1%
31 | CN1c2c(nc(N)[nH]c2=O)NC[C@@H]1CNc1ccc(C(=O)N[C@@H](CCC(=O)[O-])C(=O)[O-])cc1 | -7.73%
32 | CN1CCC(Nc2ncc3ncnc(Nc4ccc(F)c(Cl)c4)c3n2)CC1 | 76.5%
33 | COc1cc2nccc(Oc3ccc(NC(=O)C4(C(=O)Nc5ccc(F)cc5)CC4)cc3)c2cc1OC | 0.07%
34 | CCS(=O)(=O)N1CCN(c2ccc(Nc3ncc(C(N)=O)c(NC4CC4)n3)cc2)CC1 | 1.28%
35 | O=C(O)Cc1ccc(OCc2ccccc2)c(Cl)c1 | 2.22%
36 | C=C1/C(=C/C=C2\CCC[C@]3(C)[C@@H]([C@H](C)/C=C/[C@@H](C)C(C)C)CC[C@@H]23)C[C@@H](O)C[C@@H]1O | -2.6%
37 | Cn1nccc1Nc1nccc(-c2ccn([C@H](CO)c3ccc(Cl)c(F)c3)c(=O)c2)n1 [R4A_0003897_001 / SPE_K86309810] | -3.82%
38 | Cc1cc(/C=C2\SC(=O)N(c3ccccc3)C2=O)c(C)n1-c1cccnc1 | -6.01%
39 | OC[C@H]1O[C@@](CO)(O[C@H]2O[C@H](CO)[C@@H](O)[C@H](O)[C@H]2O)[C@@H](O)[C@@H]1O | -5.71%
40 | O=C(Nc1ccccc1)Nc1ccc(-c2ccc(C(=O)[C@@H]3CCC[C@H]3C(=O)O)cc2)cc1 [R4A_0000400_001 / SPE_K81614372] | -1.59%
41 | C[C@H](NC(=O)CCc1nc2ccccc2c(=O)[nH]1)c1ccccc1 [R4A_0003503_001 / SPE_A63444178] | 0.66%
42 | Cc1cccc(C)c1NC(=O)CN1CCCCCC1 | -0.91%
43 | O=S(=O)([O-])CCCS(=O)(=O)[O-] | -2.16%
44 | Cc1ccc(CC2(O)CCN(CCOc3ccc(O)cc3)CC2)cc1 | -3.85%
45 | COc1ccc(CNCc2cccc3ccccc23)cc1 | 11.4%
46 | O=C(NO)c1ccc(O)c(O)c1 | -2.75%
47 | O=C1Nc2ccc(Cl)c3c2C1(CCCCN1CC=C(c2ccc(Cl)cc2)CC1)CCC3 (stereo not shown) | 70.2%
48 | CN1C2C=C(c3sccc3Br)CC1CC2 (stereo not shown) | 6.82%
49 | C[C@@H](Oc1cc(-c2cnn(C3CCNCC3)c2)cnc1N)c1c(Cl)ccc(F)c1Cl | 75%
50 | CCN(CC)CCCCN1c2ccccc2Oc2ccc(Cl)cc21 | 69.7%

Row | Structure (SMILES) | result_ITMP
51 | CNCCC=C1c2ccccc2CCc2ccccc21 | 64.4%
52 | OC1(c2ccc(Cl)c(C(F)(F)F)c2)CCN(CCCC(c2ccc(F)cc2)c2ccc(F)cc2)CC1 | 36.2%
53 | CC1CCC(O)C/C1=C\C=C1/CCCC2(C)C1CCC2C(C)/C=C/C(C)C(C)C (stereo not shown) | 0.34%
54 | C/N=C(/NS(=O)(=O)c1ccc(Cl)cc1)N1CC(c2ccccc2)C(c2ccc(Cl)cc2)=N1 (racemic) | -1.59%
55 | CCCCCCCCCCCCCCCC(=O)OC[C@@H](NC(=O)C(Cl)Cl)[C@H](O)c1ccc([N+](=O)[O-])cc1 | -1.35%
56 | Cc1ccc(C(=O)Nc2ccc(CN3CCN(C)CC3)c(C(F)(F)F)c2)cc1C#Cc1cnc2[nH]ncc2c1 | 6.57%
57 | CC1(C)CCC[C@]2(C)[C@H]3CC(=O)O[C@]3(C)CC[C@@H]12 | 1.48%
58 | C[C@]12CCC(=O)C=C1CC[C@@H]1[C@@H]2CC[C@@]2(C)[C@H]1CC[C@]2(C)O | 0.46%
59 | Nc1nc(=O)c2c([nH]1)NC[C@H](CNc1ccc(C(=O)N[C@@H](CCC(=O)[O-])C(=O)[O-])cc1)N2C=O | -7.53%
60 | O=C([O-])C(Cl)Cl | -4.51%
61 | COc1cc(N2CCC(N(C)C)CC2)ccc1Nc1ncc(Cl)c(Nc2ccccc2P(C)(C)=O)n1 | 51.8%
62 | COCCCOc1ccnc(CS(=O)c2nc3ccccc3[n-]2)c1C (stereo not shown) | -0.77%
63 | C[C@]12CC[C@H]3[C@@H](CCC4=CC(=O)CC[C@@H]43)[C@@H]1CC[C@@H]2O | -1.6%
64 | CNCC[C@H](Oc1cccc2ccccc12)c1cccs1 | 92.6%
65 | CO/N=C(\C(=O)N[C@@H]1C(=O)N2C(C(=O)[O-])=CCS[C@H]12)c1csc(N)n1 | -1.89%
66 | Cc1cccc(-c2nc(C(C)(C)C)[nH]c2-c2ccc3nccnc3c2)n1 | -5.96%
67 | CN(C)CC/C=C1/c2ccccc2COc2ccccc21 | 41.1%
68 | C=C1/C(=C\C=C2/CCC[C@]3(C)[C@@H]([C@H](C)/C=C/[C@H](C)C(C)(C)O)CC[C@@H]23)C[C@@H](O)C[C@@H]1O | -2.3%
69 | CCCCN(CCCC)CCCOC(=O)c1ccc(N)cc1 | 4.87%
70 | Cc1ccc(NC(=O)c2ccc(CN3CCN(C)CC3)cc2)cc1Nc1nc(-c2cccnc2)cs1 | 54%
71 | CC(N)Cc1c[nH]c2ccc(OCc3cccs3)cc12 (stereo not shown) | 55.2%
72 | OCCN1CCN(CC/C=C2/c3ccccc3Sc3ccc(Cl)cc32)CC1 | 17.9%
73 | C=CCN.ClCC1CO1 (stereo not shown) | -4.42%
